We go through 21 compounds from PubChem BioAssay (NCI).

Compounds without any hit were thinned out: in the full panel of roughly 79,000, 15% have a hit. A number with no mark means an inactive call. Calls of active or inactive are those of the source. No stated cut-off is given here; in the data, active means growth inhibition above about 70%; inactive means the rest.

Test [1] is described as follows: NCI Yeast Anticancer Drug Screen. Data for the rad50 strain (AID 155).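 Further: 0% = growth of vehicle-only cultures of the same strain.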 Conditions: S. cerevisiae rad50 strain growth inhibition; at 50.0 µM; stronger effect = higher value. The method in brief:
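Vehicle-treated cultures provide the reference for the growth inhibition reported for compound-exposed, repair-deficient yeast.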

Test [2] is described as follows: NCI Yeast Anticancer Drug Screen. Data for the mec2-1 strain (AID 157). Conditions: S. cerevisiae mec2-1 strain, at 50.0 µM, stronger effect = higher value. The gist of the method:
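Strain: mec2-1 (DNA repair/cell cycle alteration). Compound exposure, then growth measured; inhibition expressed relative to vehicle.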

A short description of test [3]: NCI Yeast Anticancer Drug Screen. Data for the sgs1 mgt1 strain (AID 161).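 Further: 0% = growth of cultures given vehicle only.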 The note with it: S. cerevisiae sgs1 mgt1 strain, at 50.0 µM, stronger effect = higher value. The gist of the method: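 Test agents were incubated with a DNA-repair-mutant yeast strain. Growth was then read and compared against vehicle-treated controls.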
Test [4] can be described thus: NCI Yeast Anticancer Drug Screen. Data for the cln2 rad14 strain (AID 165).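 Further: 0% = growth equal to vehicle treated cultures.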 Conditions: S. cerevisiae cln2 rad14 strain, at 50.0 µM, stronger effect = higher value. The method in brief: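 Compounds are applied to the cln2 rad14 yeast strain, and growth is then compared with that of vehicle-treated cultures to give inhibition.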
Test [5] in a line: NCI Yeast Anticancer Drug Screen. Data for the bub3 strain (AID 167). Conditions: S. cerevisiae bub3 mutant strain, at 50.0 µM, stronger effect = higher value. The method in brief: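 Mutant yeast screening strain plus compound; vehicle-treated cultures serve as the 0% inhibition reference.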
A short description of test [6]: NCI Yeast Anticancer Drug Screen. Data for the mlh1 rad18 strain (AID 175). Conditions: S. cerevisiae mlh1 rad18 strain growth inhibition; at 50.0 µM; stronger effect = higher value. The gist of the method:
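Read-out is yeast growth inhibition, calculated against vehicle-only controls. The compound was applied to a strain engineered with DNA damage repair alterations.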

As to `C=C(CCC(Cl)C(COS(=O)(=O)c1ccc(C)cc1)OC(CCCO[Si](c1ccccc1)(c1ccccc1)C(C)(C)C)OCC)[Si](C)(C)C` (stereo unspecified), the growth inhibition in test [1] is 68.2%; in test [2], 65.7%; in test [3], 60.6%; in test [4], 69.1%; in test [5], 73% (active); in test [6] it was 58.4%.
As to `CC1=C/C(=N\NC(N)=S)C(C(O)(C(F)(F)F)C(F)(F)F)C(C)(C)C1` (stereo unspecified), the growth inhibition in test [1] is 65.9%; in test [2], 30.6%; in test [3], 47%; in test [4], 20.2%; in test [5], 41.5%; in test [6], 59.8%.
In the case of `CC/C(N)=N\OC(=O)c1ccccc1`, the growth inhibition was 14.3% in test [1]; -4.75% in test [2]; -4.45% in test [3]; -44.4% in test [4]; 2.8% in test [5]; -5% in test [6].
Regarding `N#Cc1ccc(Cl)cc1C#N`, the growth inhibition is 13.4% in test [1]; -4.65% in test [2]; -2.2% in test [3]; 7.65% in test [4]; 14.1% in test [5]; -14.3% in test [6].
In the case of `NNC(=O)C1CCC(=O)N1S(=O)(=O)c1ccccc1` (stereo unspecified), the growth inhibition was -14% in test [1]; -12.1% in test [2]; -22% in test [3]; 8.95% in test [4]; -2.25% in test [5]; -25.6% in test [6].
As to `CNC(=O)OCc1nc(N=[N+]=[N-])n(C)c1COC(=O)NC`, the growth inhibition in test [1] was -16.9%; in test [2], -19.1%; in test [3], -3.65%; in test [4], -31.4%; in test [5], 2.2%; in test [6] it was -24.4%.
For the compound `CN(N)c1cnn(-c2ccccc2)c(=O)c1Cl`, the growth inhibition in test [1] is -37.2%; in test [2], -48%; in test [3], -22.1%; in test [4] it was 19.4%; in test [5], 21.4%; in test [6] it was -36.6%.
`c1ccc(C2=Nc3ccccc3-c3ccccc3N2)cc1`: the growth inhibition is -2.95% in test [1]; -1.35% in test [2]; -6.05% in test [3]; -28.4% in test [4]; -4.75% in test [5]; -8.05% in test [6].
For the compound `COC(=O)NC1CC/C=C\CCC1I` (stereo unspecified), the growth inhibition was 12.8% in test [1]; 10% in test [2]; 8.1% in test [3]; 12.9% in test [4]; 22.9% in test [5]; 4.7% in test [6].
Take `CCOC(=O)C(=CNc1ccc(NC2=NCC(C)S2)cc1)C(=O)OCC` (stereo unspecified): the growth inhibition in test [1] is -0.05%; in test [2], 0.35%; in test [3] it was -20.4%; in test [4], -7.9%; in test [5], -35.8%; in test [6], -47%.
`c1ccc(-c2nc3ccccc3o2)cc1`: the growth inhibition in test [1] is 31.3%; in test [2], 21.4%; in test [3], 26.9%; in test [4], 4.25%; in test [5], 27.4%; in test [6] it was 37.4%.
Consider `O=C(Nc1ccc(Cl)cc1C(=O)O)c1ccc([N+](=O)[O-])cc1`, for which the growth inhibition in test [1] is 23.1%; in test [2], 18.2%; in test [3] it was 26.7%; in test [4], 38.8%; in test [5] it was 23.9%; in test [6] it was 53.2%.
With `CC(C)NCC(C)(C)[N+](=O)[O-]`, the growth inhibition in test [1] is 5.05%; in test [2] it was -8.55%; in test [3] it was 3.65%; in test [4], -4.1%; in test [5] it was 3.3%; in test [6] it was -0.95%.
`Nc1nc(N)nc(-c2ccc([N+](=O)[O-])o2)n1`: the growth inhibition in test [1] was 41.8%; in test [2], 10.8%; in test [3] it was 29.9%; in test [4] it was 20.8%; in test [5] it was 12.2%; in test [6], 41.6%.
Regarding `O=C(CN1C(=O)c2ccccc2C1=O)Oc1ccccc1`, the growth inhibition in test [1] is 1.8%; in test [2], -7.4%; in test [3], 1.1%; in test [4], -9.05%; in test [5] it was 16.4%; in test [6], -5.45%.
As to `O/N=C\c1cccc[n+]1Cc1ccc2ccccc2c1Br`, the growth inhibition in test [1] is -1.7%; in test [2], 1.95%; in test [3], -7.55%; in test [4], -7.05%; in test [5] it was 10.7%; in test [6], -1.75%.
On to `CCCCCCCCCC(=O)N/N=C/c1cccnc1`, for which the growth inhibition was 88.2% (active) in test [1]; 87% (active) in test [2]; 95.9% (active) in test [3]; 26.2% in test [4]; 71.1% (active) in test [5]; 91.3% (active) in test [6].
Regarding `c1ccc(-c2cc[c]([Sn]([c]3ccccc3)([c]3ccccc3)[c]3ccccc3)cc2)cc1`, the growth inhibition in test [1] is 95.2% (active); in test [2] it was 98.5% (active); in test [3], 96.8% (active); in test [4], 99.2% (active); in test [5], 99% (active); in test [6], 98.2% (active).
`COC(=O)C1=CN=C(C(=O)OC)NN1`: the growth inhibition was 13.9% in test [1]; 0.25% in test [2]; -8.6% in test [3]; 15.8% in test [4]; -4.45% in test [5]; 3.15% in test [6].
Turning to `COc1cc(C2C3=C(CCCC3=O)N(c3ccc(C)cc3)C3=C2C(=O)CCC3)c([N+](=O)[O-])cc1OC`, the growth inhibition is -10.8% in test [1]; -4.2% in test [2]; 2.65% in test [3]; 2.2% in test [4]; 4.3% in test [5]; -0.3% in test [6].
As for `c1ccc2c(c1)CCC(C1=NC3CCCCC3N1)=N2` (stereo unspecified), the growth inhibition in test [1] was -1.25%; in test [2], 3.7%; in test [3], 1.1%; in test [4], -47.3%; in test [5] it was 6.3%; in test [6] it was 1.85%.
